# This is part of a sample that, as a whole, favours compounds with a hit. Of some 83,000 tested, about 20% had one in any assay.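 Method: cells in 96-well plates; compound added at one concentration; 48 h incubation; percent growth measured; values under 10 scored active.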 A number with no mark means an inactive call. The source made the active and inactive calls.
# Tests used:
# [1] = system: HL-60(TB) leukemia; assay: NCI-60 one-dose screen, 48 h (100 = growth as untreated, 0 = no growth, -100 = all killed); conditions: 10 µM unless noted
# [2] = system: MCF7 breast; assay: as above; conditions: 10 µM unless noted
SMILES,growth [1],growth [2]
Cc1cc(=O)n(C(=O)Nc2ccccc2Cl)c2cc(O)ccc12,107%,–
Cc1cccc(CNc2c3ccccc3nc3ccccc23)c1,12.5%,–
CCOC(=O)CCN(C(=O)Nc1ccccc1)C1CCCCC1,113%,–
O=C1CNc2cc(Cl)ccc2N1,99.7%,–
CN(C)c1ccc(S(=O)(=O)O)cc1,128%,–
CCOC(=O)c1[nH]c(-c2ccc(Cl)cc2)cc1-c1cccnc1,-20.7% (active),–
CCCCc1oc2ccccc2c1C(=O)c1ccc(O)cc1,68%,–
c1csc(-c2cnc3nonc3n2)c1,1.96% (active),–
S=c1[nH]nc2sc3ccccc3n12,107%,–
COc1cccc(OC)c1C(=O)N[C@@H]1C(=O)N2[C@@H]1SC(C)(C)[C@@H]2C(=O)O,94.3%,–
Oc1ccc(-c2nc(-c3ccc4oc5ccc(-c6[nH]c(-c7ccc(O)cc7)nc6-c6ccccc6)cc5c4c3)c(-c3ccccc3)[nH]2)cc1,39.9%,–
N#Cc1ccccc1OCC(=O)Nc1nc2c(s1)COc1ccccc1-2,107%,–
O=C(CC12CC3CC(CC(C3)C1)C2)NCCOCCOCCOCCNC(=O)c1cc2c(o1)C(=O)c1ccccc1C2=O,-7.22% (active),–
Cn1c2ccccc2c2c3c(c4c5ccccc5n(C)c4c21)C(=O)OC3,98.5%,–
N#Cc1cccc(-c2nc3ccccn3c2NCCN2CCOCC2)c1,101%,–
COc1ccc(-c2cc(=O)c3c(OC)c4ccoc4cc3o2)cc1,117%,–
O=c1[nH]c(=S)[nH]c2nc[nH]c12,87%,–
CC(C)(C)n1cc(-c2ccnc(NCCCNS(=O)(=O)c3ccc(C(F)(F)F)cc3)c2)c(-c2cccc(O)c2)n1,-24.5% (active),–
COc1ccc(-n2c(C(O)c3ccccc3)nn(CN3CCOCC3)c2=S)cc1 (configuration not stated),126%,–

SMILES,growth [1],growth [2]
O=C(CI)NCCNc1cccc2c(S(=O)(=O)O)cccc12,105%,–
C=C1CCC2C3(C)COC(c4cccc(Cl)c4)OC3CCC2(C)C1/C=C/C1=CCOC1=O (configuration not stated),33.7%,–
CC(=O)ON1CCCC(P(=O)(OCCSC(=O)C(C)(C)C)OCCSC(=O)C(C)(C)C)C1=O (configuration not stated),14%,–
Cc1ccc2[nH]c(=O)c3c(c2c1)Oc1ncn2nc(-c4ccco4)nc2c1C3c1ccc(Cl)cc1 (configuration not stated),96.8%,–
Cc1nnc2c(Cc3ccccc3)nc3ccccc3n12,95.7%,–
CCCOC(=O)c1ccc2c(c1)[N+](=O)C(C(=O)c1ccccc1)=C(C(F)(F)F)[N+]2=O,-71.6% (active),–
COc1cc(Cn2cc3c(c2)-c2onc(CO)c2CC3)cc(OC)c1OC,77.5%,–
COc1cc2nc(NC3CCCC3)nc(NC3CCN(C(C)C)CC3)c2cc1OC,88.7%,–
O=Cc1nc2ccccc2[nH]1,98%,–
COc1cc2cc(C(=O)Nc3ccccc3)c(N)nc2cc1OC,-42.1% (active),–
CC1(C)C=CC[C@]2(C)[C@H]3CC[C@@H]4[C@H]5[C@H](C(=O)/C=C/c6cccnc6)CC[C@]5(CO)CC[C@@]4(C)[C@]3(C)CC[C@@H]12,-29.2% (active),–
CCOC(=O)C1=C(C(F)(F)F)NC(=O)NC1CN1C(=O)c2ccccc2C1=O (configuration not stated),46.2%,–
CCOC(=O)C1=C(C)N2C(=NC3=C(CCCC/C3=C\c3cc(OC)c(OC)c(OC)c3)C2c2cc(OC)c(OC)c(OC)c2)S1 (configuration not stated),49.9%,–
Brc1ccc(Nc2csc(-c3ccccn3)n2)cc1,99.6%,–
C=C1C(=O)O[C@H]2[C@H]1CC/C(COC(=O)NCc1ccc(Cn3c(=O)sn(CCCC)c3=O)cc1)=C\CC[C@@]1(C)O[C@@H]21,-33.2% (active),–
CC[C@]1(O)CC2CN(CCc3c([nH]c4ccccc34)[C@@](C(=O)OC)(c3cc4c(cc3OC)N(C=O)[C@H]3[C@@](O)(C(=O)OC)[C@H](OC(C)=O)[C@]5(CC)C=CCN6CC[C@]43[C@@H]65)C2)C1 (some centres not stated),7.11% (active),–
Cn1c(=O)c2[nH]c(SCC(=O)Nc3ccc(C(=O)/C=C/c4ccccc4Cl)cc3)nc2n(C)c1=O,98.6%,–
O=C1C(Cc2ccccc2)N=C(c2cccc(O)c2)c2ccc(Cl)cc2N1CC1CC1 (configuration not stated),–,76.3% [30 µM]
